We go through six molecules from PubChem BioAssay.

One may read the inhibition as the change of the read-out against control, counted positive when it falls.

Assay [1] in a line: yeast TOR pathway RPL19A-GFP modulators, primary screen, cell-based, S. cerevisiae, multiplex flow cytometry (AID 1862; in the data active means percent of DMSO control GFP below about 86%;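 further: lower values mimic rapamycin by blocking the RPL19A rise seen in DMSO cells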). To be noted: S. cerevisiae RPL19A-GFP strain, flow cytometry fluorescence, 3 h; at 10 µM; stronger effect = lower value.
Assay [2] in a line: modulators of MEP2-GFP levels in yeast, primary screen, S. cerevisiae, multiplex flow cytometry (AID 1867;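 active means GFP response, as percent of the DMSO control, above the screen-wide mean plus 3 SD, about 139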;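 further: median GFP channel fluorescence of barcode-gated MEP2-GFP cells measured by flow cytometry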). To be noted: S. cerevisiae MEP2-GFP strain, 3 h, at 10 µM, stronger effect = higher value.
Assay [3] in a line: modulators of CIT2-GFP expression in yeast, primary screen, S. cerevisiae, GFP fusion, multiplex flow cytometry (AID 1870;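 active means percent response above a set limit, the screen-wide mean plus 3 SD, cut at about 130% in these data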;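 further: barcoded CIT2-GFP strain pooled with four other GFP strains with rapamycin as positive control; median GFP fluorescence per well over plate mean of DMSO wells so 100% = DMSO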). The settings on record: 3 h, at 10 µM, stronger effect = higher value. On the technique in general: Flow cytometry measures light scatter and fluorescence of single cells or particles in a stream.
Assay [4] is described as follows: modulators of LAP4-GFP expression in yeast, primary screen, S. cerevisiae, multiplex flow cytometry (AID 1873;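 active means GFP signal, as percent of the solvent control, above the screen mean plus 3 SD, about 149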). The settings on record: 3 h, at 10 µM, stronger effect = higher value.
A short description of assay [5]: modulators of AGP1-GFP expression in yeast TOR pathway, primary screen, cell-based, multiplex flow cytometry, S. cerevisiae (AID 1887;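 active means GFP signal above the screen-wide mean plus 3 SD, that is over about 124.5% of the solvent control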;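 further: AGP1-GFP fusion strain of S. cerevisiae within a five-strain barcoded multiplex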). To be noted: 3 h, at 10 µM, stronger effect = higher value.
Assay [6] in a line: inhibitors of CD8+ T cell-vesicle binding, pilot screen, LFA-1/ICAM-1 modulator project, MLPCN validation set, flow cytometry (AID 2523;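 active means response below a set limit, under 55% cells CD8-positive and vesicle-bound, and CD8 cells' 90th-percentile brightness under 279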;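 on vesicle binding response: mean PE anti-B7-1 fluorescence of CD8+ cells relative to row control; 100% = QL9-loaded vesicles with DMSO vehicle in the same plate row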). The settings on record: 2C mouse CD8+ T cells, at 7 µM, stronger effect = lower value; double positive events: measured here: CD8+/vesicle+ event percentage.
Assay [7] has as its target Integrin beta-1 (Homo sapiens) + Integrin alpha-4 (Homo sapiens) (UniProt P13612+P05556). The experiment in a line: inhibition of HUTS-21 binding to VLA-4, pilot screen, VLA-4 allosteric modulator project, U937 cells, HUTS-21 mAb, flow cytometry, validation set (AID 2674;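 active means inhibition above 50%, about 3 SD of the validation set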;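 further: antibody binding induced by the VLA-4 ligand LDV present at three times its Kd; 0% = LDV ligand with antibody and no compound and 100% = antibody without LDV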). The settings on record: HUTS-21 LIBS mAb binding, at 6.7 µM, stronger effect = higher value.
Assay [8] is described as follows: superoxide lowering in aged yeast cells, pilot screen, validation compound set (AID 2706;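 active means superoxide response below 65% of plate, a cut near 3 SD across the whole screen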;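 further: yeast exposed to compound for one week at 30 degrees C before staining; 100% = mean of all compound wells on the same plate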). The settings on record: S. cerevisiae aging, superoxide DHE fluorescence; at 10 µM; stronger effect = lower value.
Assay [9] concerns the target Beta-adrenergic receptor kinase 1 (Homo sapiens) (UniProt P25098). Briefly: GRK2 binders displacing RNA aptamer, biochemical, validation, human GRK2, bead flow cytometry (AID 488806;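 active means aptamer binding inhibition above 30%, about 3 SD of noise from non-fluorescent compounds; inactive means inhibition at or below 30%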). To be noted: bead-bound GRK2, FAM-aptamer displacement, at 10 µM, stronger effect = higher value.
The target in assay [10] is Beta-2 adrenergic receptor (Homo sapiens) (UniProt P07550). Briefly: beta2AR agonists driving receptor internalization, pilot screen, cell-based, FAP fluorogen, flow cytometry, validation set (AID 504459;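 active means percent response above 42, roughly 3 SD of non-fluorescent test compounds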;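 further: agonist-driven loss of surface beta2AR via internalization measured by FAP dye flow cytometry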). The settings on record: Am2.2-beta2AR cells, FAP surface receptor flow cytometry; at 10 µM; stronger effect = higher value.
Assay [11] addresses AP-2 complex subunit beta (Homo sapiens) (UniProt P63010). The experiment in a line: inhibitors of arrestin peptide binding to AP2, pilot screen, biochemical, validation set, GST-AP2 beads, flow cytometry (AID 504541;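 active means inhibition above 54%, about 3 SD of non-fluorescent compounds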;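 further: AP2 carries R879A mutation and is captured from E. coli lysate; bead-bound FITC arrestin peptide fluorescence measuring arrestin peptide binding to AP2; 0% = DMSO wells and 100% = excess unlabeled arrestin peptide control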). The settings on record: FITC arrestin peptide, at 10 µM, stronger effect = higher value.
A short description of assay [12]: yeast V-ATPase proton transport modulators, S. cerevisiae, pHLuorin, HTS validation (AID 504600; in the data active means response above about 15%;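 further: plate controls were DMSO for no effect and reference compound for full effect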). To be noted: S. cerevisiae pHLuorin cytosolic pH, at 10 µM, stronger effect = higher value.
The test system of assay [13] is anti-desmoglein-3 scFv antibody binding to human DSG3. Briefly: inhibitors of anti-DSG3 scFv binding to DSG3, pilot screen, biochemical, validation compound set, bead-based, flow cytometry (AID 588368;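 active means binding below the plate cutoff, the plate median minus 3 SD, with a reading above zero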;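 further: signal is the median channel fluorescence of bead-bound GFP antibody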). To be noted: Protein G beads, DSG3-Fc, scFv-GFP binding, at 10 µM, stronger effect = lower value.
Assay [14] relates to Botulinum neurotoxin type F light chain protease (Clostridium botulinum). Briefly: Botulinum neurotoxin type F light chain protease inhibition, multiplex microsphere flow cytometry, validation set (AID 588459). The settings on record: multiplex microsphere protease substrate cleavage assay, at 10 µM, stronger effect = higher value.
In assay [15] the target is Botulinum neurotoxin type A (Clostridium botulinum) (UniProt P0DPI0). The experiment in a line: BoNT/A light chain protease inhibitors, biochemical, multiplex microsphere flow cytometry, validation set (AID 588460). The settings on record: at 10 µM, stronger effect = higher value.
In assay [16] the target is Lethal factor (Bacillus anthracis) (UniProt P15917). Briefly: Lethal factor protease inhibitors, Bacillus anthracis, multiplex microsphere cleavage assay, validation set (AID 588461). The settings on record: flow cytometry, at 10 µM, stronger effect = higher value.
The nature of assay [17]: inhibitors of fungal efflux pumps CDR1, CDR2, MDR1, pilot screen, validation compound set, multiplex, phenotypic (AID 588506;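 active means efflux inhibition above 0.42, the validation set average plus 4 SD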;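 further: Nile Red retained in cells so higher fluorescence means more efflux inhibition; 0 = negative control wells and 1 = enniatin B 25 µM full block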). To be noted: S. cerevisiae pump-expressing triplex, Nile Red efflux flow cytometry; at 10 µM; stronger effect = higher value.
Assay [18] addresses ATP-binding cassette sub-family B member 6 (Homo sapiens) (UniProt Q9NP58). The experiment in a line: ABCB6 transporter inhibitors, pilot screen, K562-ABCB6 cells, flow cytometry, validation set (AID 588550;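 active means inhibition above the screen-wide mean plus 3 SD, about 51%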;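 further: 0% = DMSO wells and 100% = benzethonium chloride 70 µM positive control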). The settings on record: K562-ABCB6 porphyrin accumulation, 1 h, at 10 µM, stronger effect = higher value.
Assay [19] can be described thus: promoters of myeloid differentiation in arrested cells, primary screen, cell-based, GFP/MAC1 double positive, flow cytometry, validation set (AID 588685;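 active means differentiation response of at least 50%, scaled between solvent and reference control, from cells with both markers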;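 further: compound exposure lasts four days before antibody staining and flow analysis; 0% = DMSO wells and 100% = 5 µM fulvestrant positive control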). The settings on record: ER-HoxA9 marrow cells, stronger effect = higher value.

Each structure is given as a SMILES string. Records with an inconclusive call do not appear. Activity calls are given as the source filed them. Unless noted, how the calls were made is not given here.

Chain of Beta-2 adrenergic receptor (Homo sapiens) (P07550 whole entry, looked up): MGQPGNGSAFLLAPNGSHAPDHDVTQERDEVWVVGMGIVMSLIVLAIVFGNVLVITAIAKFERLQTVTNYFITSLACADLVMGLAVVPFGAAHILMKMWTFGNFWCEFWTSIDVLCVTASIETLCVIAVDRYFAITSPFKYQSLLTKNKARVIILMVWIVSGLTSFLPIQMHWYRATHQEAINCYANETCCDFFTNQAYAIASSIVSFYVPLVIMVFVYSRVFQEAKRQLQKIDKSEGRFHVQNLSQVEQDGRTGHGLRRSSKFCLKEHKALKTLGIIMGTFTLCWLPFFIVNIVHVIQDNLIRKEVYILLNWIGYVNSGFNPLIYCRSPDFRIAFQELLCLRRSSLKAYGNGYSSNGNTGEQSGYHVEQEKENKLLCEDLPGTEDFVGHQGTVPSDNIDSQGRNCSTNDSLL
Chain of Beta-adrenergic receptor kinase 1 (Homo sapiens) (P25098 whole entry, looked up): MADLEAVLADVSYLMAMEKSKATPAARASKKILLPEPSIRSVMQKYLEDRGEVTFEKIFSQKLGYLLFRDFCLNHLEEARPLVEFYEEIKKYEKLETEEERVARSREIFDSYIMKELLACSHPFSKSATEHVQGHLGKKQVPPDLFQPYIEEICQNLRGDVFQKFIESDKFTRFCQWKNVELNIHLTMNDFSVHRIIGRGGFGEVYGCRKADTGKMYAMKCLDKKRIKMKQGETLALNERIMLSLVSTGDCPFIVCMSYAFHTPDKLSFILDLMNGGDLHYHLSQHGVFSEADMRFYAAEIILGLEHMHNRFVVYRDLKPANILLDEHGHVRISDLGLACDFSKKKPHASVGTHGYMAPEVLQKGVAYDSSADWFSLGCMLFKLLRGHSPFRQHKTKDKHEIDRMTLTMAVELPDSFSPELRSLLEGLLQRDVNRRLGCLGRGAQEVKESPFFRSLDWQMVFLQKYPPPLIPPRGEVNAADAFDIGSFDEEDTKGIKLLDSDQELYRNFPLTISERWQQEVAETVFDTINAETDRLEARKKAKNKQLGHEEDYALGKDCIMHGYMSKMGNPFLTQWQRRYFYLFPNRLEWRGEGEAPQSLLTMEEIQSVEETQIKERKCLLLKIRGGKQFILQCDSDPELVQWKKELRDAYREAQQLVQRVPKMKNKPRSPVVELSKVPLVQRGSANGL
Chain of Integrin beta-1 (Homo sapiens) + Integrin alpha-4 (Homo sapiens) (P05556 whole entry, looked up): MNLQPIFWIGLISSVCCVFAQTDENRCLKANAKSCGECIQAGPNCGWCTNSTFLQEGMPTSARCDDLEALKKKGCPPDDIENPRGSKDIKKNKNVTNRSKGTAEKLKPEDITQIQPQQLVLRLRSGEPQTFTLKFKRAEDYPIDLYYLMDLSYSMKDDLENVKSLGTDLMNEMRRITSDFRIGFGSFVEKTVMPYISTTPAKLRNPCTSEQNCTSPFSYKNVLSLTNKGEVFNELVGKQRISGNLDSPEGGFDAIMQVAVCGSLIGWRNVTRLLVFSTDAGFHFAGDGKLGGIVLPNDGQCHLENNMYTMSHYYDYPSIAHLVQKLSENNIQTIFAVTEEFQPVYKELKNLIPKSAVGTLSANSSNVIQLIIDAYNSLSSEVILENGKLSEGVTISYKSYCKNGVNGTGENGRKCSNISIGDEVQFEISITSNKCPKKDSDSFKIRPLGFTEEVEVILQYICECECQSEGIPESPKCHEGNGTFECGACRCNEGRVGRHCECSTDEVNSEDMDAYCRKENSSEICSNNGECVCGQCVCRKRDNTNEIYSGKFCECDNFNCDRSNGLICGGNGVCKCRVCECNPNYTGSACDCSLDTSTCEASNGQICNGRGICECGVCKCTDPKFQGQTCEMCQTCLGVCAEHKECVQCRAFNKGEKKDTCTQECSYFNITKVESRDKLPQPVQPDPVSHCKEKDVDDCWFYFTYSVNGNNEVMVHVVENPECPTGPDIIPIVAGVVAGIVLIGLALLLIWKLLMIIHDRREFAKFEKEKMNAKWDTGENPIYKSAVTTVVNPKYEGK
Chain of Integrin beta-1 (Homo sapiens) + Integrin alpha-4 (Homo sapiens) (P13612 whole entry, looked up): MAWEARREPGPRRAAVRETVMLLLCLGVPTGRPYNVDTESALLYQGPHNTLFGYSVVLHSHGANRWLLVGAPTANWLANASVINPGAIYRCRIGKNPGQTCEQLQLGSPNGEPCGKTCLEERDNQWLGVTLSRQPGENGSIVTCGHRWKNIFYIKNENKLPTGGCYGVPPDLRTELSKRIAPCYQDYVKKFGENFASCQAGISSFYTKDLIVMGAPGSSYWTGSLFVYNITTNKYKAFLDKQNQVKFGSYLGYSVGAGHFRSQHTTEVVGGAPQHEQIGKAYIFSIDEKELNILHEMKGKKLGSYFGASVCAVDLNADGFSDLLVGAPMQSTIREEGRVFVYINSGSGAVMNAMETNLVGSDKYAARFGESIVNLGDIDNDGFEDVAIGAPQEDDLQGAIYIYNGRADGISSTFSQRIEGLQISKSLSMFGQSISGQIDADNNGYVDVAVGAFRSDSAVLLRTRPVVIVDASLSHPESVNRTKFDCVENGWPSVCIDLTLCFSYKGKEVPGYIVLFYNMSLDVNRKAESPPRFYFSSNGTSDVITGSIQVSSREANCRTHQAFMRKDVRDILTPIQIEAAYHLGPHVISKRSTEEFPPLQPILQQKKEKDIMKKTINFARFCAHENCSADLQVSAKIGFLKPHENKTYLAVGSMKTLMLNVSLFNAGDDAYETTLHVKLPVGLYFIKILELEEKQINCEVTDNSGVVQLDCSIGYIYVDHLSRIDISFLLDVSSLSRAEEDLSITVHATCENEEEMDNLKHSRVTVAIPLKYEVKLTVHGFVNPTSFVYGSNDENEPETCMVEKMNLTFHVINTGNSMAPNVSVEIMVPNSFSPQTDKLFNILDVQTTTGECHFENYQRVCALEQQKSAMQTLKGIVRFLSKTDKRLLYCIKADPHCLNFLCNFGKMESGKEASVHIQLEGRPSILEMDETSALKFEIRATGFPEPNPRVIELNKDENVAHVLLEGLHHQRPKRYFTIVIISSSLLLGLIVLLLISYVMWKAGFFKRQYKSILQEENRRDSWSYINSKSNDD
Chain of AP-2 complex subunit beta (Homo sapiens) (P63010 whole entry, looked up, one chain of several): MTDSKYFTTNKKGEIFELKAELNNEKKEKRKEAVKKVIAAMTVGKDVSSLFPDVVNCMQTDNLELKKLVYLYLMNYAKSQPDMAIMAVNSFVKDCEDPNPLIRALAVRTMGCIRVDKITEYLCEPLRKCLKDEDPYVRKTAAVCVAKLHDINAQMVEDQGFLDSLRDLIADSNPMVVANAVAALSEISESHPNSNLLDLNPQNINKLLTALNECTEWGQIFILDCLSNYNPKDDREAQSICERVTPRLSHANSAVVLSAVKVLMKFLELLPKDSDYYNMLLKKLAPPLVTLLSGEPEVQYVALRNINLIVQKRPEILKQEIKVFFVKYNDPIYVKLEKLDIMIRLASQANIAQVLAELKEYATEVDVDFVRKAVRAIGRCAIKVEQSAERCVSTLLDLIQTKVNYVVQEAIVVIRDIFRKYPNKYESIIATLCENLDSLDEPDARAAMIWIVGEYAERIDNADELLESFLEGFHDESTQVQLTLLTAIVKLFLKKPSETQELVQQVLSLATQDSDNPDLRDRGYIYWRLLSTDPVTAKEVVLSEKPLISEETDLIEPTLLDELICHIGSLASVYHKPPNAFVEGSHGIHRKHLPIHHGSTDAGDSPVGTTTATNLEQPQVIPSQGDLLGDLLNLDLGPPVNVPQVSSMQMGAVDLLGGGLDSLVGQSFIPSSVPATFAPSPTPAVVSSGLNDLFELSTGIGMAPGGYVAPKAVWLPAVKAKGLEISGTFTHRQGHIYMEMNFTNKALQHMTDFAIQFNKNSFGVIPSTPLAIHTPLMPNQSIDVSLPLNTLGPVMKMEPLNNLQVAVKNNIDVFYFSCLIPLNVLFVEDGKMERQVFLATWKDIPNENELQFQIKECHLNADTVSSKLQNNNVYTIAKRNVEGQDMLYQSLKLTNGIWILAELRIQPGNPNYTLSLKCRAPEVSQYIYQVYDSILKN
Chain of ATP-binding cassette sub-family B member 6 (Homo sapiens) (Q9NP58 whole entry, looked up): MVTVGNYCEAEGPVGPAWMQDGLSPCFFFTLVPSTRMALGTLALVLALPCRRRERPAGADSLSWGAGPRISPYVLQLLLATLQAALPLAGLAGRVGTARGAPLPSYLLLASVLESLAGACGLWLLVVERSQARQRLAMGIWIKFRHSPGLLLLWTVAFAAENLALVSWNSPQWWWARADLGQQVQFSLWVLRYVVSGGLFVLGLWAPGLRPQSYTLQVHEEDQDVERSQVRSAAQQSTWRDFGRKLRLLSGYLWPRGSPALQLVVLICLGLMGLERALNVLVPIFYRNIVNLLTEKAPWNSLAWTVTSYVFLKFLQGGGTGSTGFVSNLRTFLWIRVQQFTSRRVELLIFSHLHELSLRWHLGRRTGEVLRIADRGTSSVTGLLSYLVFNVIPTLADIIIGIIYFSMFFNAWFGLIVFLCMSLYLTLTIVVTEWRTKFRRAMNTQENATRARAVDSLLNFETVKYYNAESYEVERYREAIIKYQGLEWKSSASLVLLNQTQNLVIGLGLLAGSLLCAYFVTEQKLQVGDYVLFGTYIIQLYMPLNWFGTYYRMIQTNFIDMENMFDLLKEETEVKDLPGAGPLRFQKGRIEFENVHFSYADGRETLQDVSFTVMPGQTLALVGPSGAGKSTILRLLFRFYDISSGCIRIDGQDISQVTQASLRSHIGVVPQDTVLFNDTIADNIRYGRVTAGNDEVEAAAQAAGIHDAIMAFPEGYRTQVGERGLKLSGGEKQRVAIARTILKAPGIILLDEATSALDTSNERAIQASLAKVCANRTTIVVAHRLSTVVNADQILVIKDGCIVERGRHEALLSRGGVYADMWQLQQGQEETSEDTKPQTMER

Regarding `CCOc1ccc(C2C(C#N)=C(N)Oc3c2c(=O)oc2ccccc32)cc1` (centres undefined), the percent of DMSO control GFP in assay [1] is 104% (inactive). Also, the figures for the GFP response vs DMSO in assay [2] and in assay [4] were 99.6% (inactive) and 102% (inactive), respectively. For the same molecule, the percent response of DMSO control in assay [3] is 102% (inactive). The GFP response, % of DMSO in assay [5] was 101% (inactive). In [6], this molecule had a double positive events of 59.3%. Besides, the vesicle binding response in assay [6] is 213% (inactive). The inhibition in assay [7] was 9.13% (inactive); in assay [11], 22.7% (inactive); in assay [14], -0.4% (inactive); in [15], 0.3% (inactive); in assay [16], 0.5% (inactive); in assay [18], 5% (inactive). Also, the superoxide response (% of plate) in assay [8] was 103% (inactive). Further, in assay [9], the aptamer binding inhibition was 4% (inactive). Further, the response in assay [10] was -0.19% (inactive); in assay [12], -3.38% (inactive). For the same molecule, the binding (% of control) in assay [13] is 104% (inactive). The efflux inhibition (fraction of control) in [17] is -0.13 (inactive). In addition, the differentiation response in [19] is -23.2% (inactive).
As to `CC12CC[C@H]3[C@@H](CCC4(O)C[C@H](O)CCC34/C=N/NC(=O)Cc3ccccc3)C1(O)CCC2C1=CC(=O)OC1` (some centres undefined), in [1], the percent of DMSO control GFP was 103% (inactive). Besides, the results for the GFP response vs DMSO in assay [2] and in assay [4] were 101% (inactive) and 92% (inactive), respectively. Besides, in [3], the percent response of DMSO control was 115% (inactive). Besides, in assay [5], the GFP response, % of DMSO was 107% (inactive). For the same molecule, in assay [6], the double positive events amounted to 65.3%. The vesicle binding response in assay [6] was 204% (inactive). Also, the inhibition in assay [7] was 1.62% (inactive); in assay [11] it was -3.69% (inactive); in assay [14] it was 3.5% (inactive); in assay [15], -0.2% (inactive); in assay [16] it was 3.2% (inactive); in [18], 5% (inactive). The superoxide response (% of plate) in assay [8] is 111% (inactive). The aptamer binding inhibition in [9] was 1% (inactive). The response is -5.5% (inactive) in assay [10] and 1.22% (inactive) in assay [12]. For the same molecule, in assay [13], the binding (% of control) is 95% (inactive). Further, the efflux inhibition (fraction of control) in assay [17] was 0.08 (inactive). Moreover, the differentiation response in assay [19] is 0.24% (inactive).
Consider `c1ccc2c(c1)[nH]c1cnccc12`, for which the percent of DMSO control GFP in assay [1] was 102% (inactive). The GFP response vs DMSO is 97.2% (inactive) in [2] and 88.1% (inactive) in assay [4]. Besides, the percent response of DMSO control in [3] is 104% (inactive). Moreover, in [5], the GFP response, % of DMSO was 95.9% (inactive). In assay [6], this molecule had a double positive events of 62.8%. Moreover, the vesicle binding response in assay [6] was 961% (inactive). For the same molecule, the inhibition in [7] was -18.1% (inactive); in [11], -7.59% (inactive); in assay [14], 5.3% (inactive); in [15] it was 2.5% (inactive); in assay [16] it was -4.7% (inactive); in assay [18] it was 0% (inactive). Further, the superoxide response (% of plate) in assay [8] was 99.7% (inactive). Also, in [9], the aptamer binding inhibition was 0% (inactive). For the same molecule, the figures for the response in [10] and in assay [12] were -10.7% (inactive) and -0.12% (inactive), respectively. Further, in assay [13], the binding (% of control) is 96.1% (inactive). Moreover, the efflux inhibition (fraction of control) in assay [17] was 0.14 (inactive). The differentiation response in assay [19] is 2.2% (inactive).
Take `COc1ccc(-c2nc3ccccc3c(=O)o2)cc1`: the percent of DMSO control GFP in assay [1] was 103% (inactive). Besides, the GFP response vs DMSO was 95.2% (inactive) in [2] and 106% (inactive) in [4]. Further, the percent response of DMSO control in assay [3] was 92% (inactive). In addition, in [5], the GFP response, % of DMSO is 87.9% (inactive). Also, in assay [6], the double positive events amounted to 78.9%. Also, in assay [6], the vesicle binding response was 308% (inactive). The inhibition in [7] was -19.5% (inactive); in assay [11], -5.48% (inactive); in [14] it was 1.8% (inactive); in [15] it was 1.3% (inactive); in [16], 0.8% (inactive); in assay [18] it was -2% (inactive). The superoxide response (% of plate) in [8] is 99.5% (inactive). Further, the aptamer binding inhibition in [9] is 1% (inactive). Besides, the response in [10] was 12.6% (inactive); in [12] it was -0.56% (inactive). The binding (% of control) in assay [13] is 102% (inactive). In [17], the efflux inhibition (fraction of control) was 0.22 (inactive). Also, in assay [19], the differentiation response was 2.4% (inactive).
For `CCN(CC)CCOC(=O)C(O)(c1ccccc1)c1ccccc1`, the percent of DMSO control GFP in [1] was 102% (inactive). The GFP response vs DMSO in [2] is 108% (inactive); in assay [4], 92.6% (inactive). The percent response of DMSO control in [3] was 96.5% (inactive). In [5], the GFP response, % of DMSO was 94.5% (inactive). The double positive events in [6] was determined as 62%. Further, the vesicle binding response in assay [6] is 152% (inactive). The inhibition in [7] was 2.93% (inactive); in assay [11] it was 0.48% (inactive); in [14], -2% (inactive); in [15] it was -0.9% (inactive); in assay [16], -5.6% (inactive); in assay [18], -101% (inactive). For the same molecule, the superoxide response (% of plate) in [8] is 90.4% (inactive). In addition, the aptamer binding inhibition in assay [9] is 2% (inactive). The response in assay [10] is 10.4% (inactive); in [12], -1.11% (inactive). The binding (% of control) in assay [13] is 108% (inactive). Also, the efflux inhibition (fraction of control) in assay [17] was -0.095 (inactive). Besides, the differentiation response in assay [19] was 7.13% (inactive).
As for `Cc1cc(Cl)ccc1OCC(=O)O`, the percent of DMSO control GFP in assay [1] is 96.8% (inactive). The GFP response vs DMSO in assay [2] is 93.8% (inactive); in assay [4] it was 105% (inactive). Moreover, the percent response of DMSO control in assay [3] was 109% (inactive). Besides, the GFP response, % of DMSO in assay [5] is 103% (inactive). The same molecule yielded a double positive events in assay [6] of 60.3%. Moreover, in assay [6], the vesicle binding response was 188% (inactive). For the same molecule, the inhibition in assay [7] is 7.22% (inactive); in [11], -8.4% (inactive); in assay [14] it was -6.1% (inactive); in assay [15] it was -0.1% (inactive); in [16], 2.4% (inactive); in assay [18] it was 10% (inactive). In addition, the superoxide response (% of plate) in assay [8] was 108% (inactive). Moreover, the aptamer binding inhibition in [9] was -4% (inactive). Moreover, in assay [12], the response is -14.2% (inactive). The binding (% of control) in [13] was 111% (inactive). Moreover, the efflux inhibition (fraction of control) in assay [17] is -0.35 (inactive). In addition, the differentiation response in [19] was -24.4% (inactive).
